Source: PubChem BioAssay (NCI)
The panel holds about 79,000 compounds, 15% with a hit somewhere; the sample as a whole holds those more often. No stated cut-off is given here; in the data, active means growth inhibition above about 70%; inactive means the rest.

Assays:
[1] = NCI Yeast Anticancer Drug Screen. Data for the rad50 strain (AID 155);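 further: 0% = growth of vehicle-only cultures of the same strain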; settings: S. cerevisiae rad50 strain growth inhibition; at 50.0 µM; active compounds read high
Method in brief: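 A DNA repair-deficient yeast mutant serves as the test organism; compound-induced growth inhibition is calculated against vehicle-treated cells.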

[2] = NCI Yeast Anticancer Drug Screen. Data for the mec2-1 strain (AID 157); settings: S. cerevisiae mec2-1 strain, at 50.0 µM, active compounds read high
Method in brief: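 Test agents were screened against the mec2-1 yeast strain, with defined DNA repair or cell cycle alteration. Growth was scored as inhibition against vehicle-only controls.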

[3] = NCI Yeast Anticancer Drug Screen. Data for the sgs1 mgt1 strain (AID 161);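 further: 0% = growth of cultures given vehicle only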; settings: S. cerevisiae sgs1 mgt1 strain, at 50.0 µM, active compounds read high
Method in brief: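 Read-out: growth inhibition vs vehicle controls. Cells: mutant yeast strain deficient in DNA damage repair.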

[4] = NCI Yeast Anticancer Drug Screen. Data for the cln2 rad14 strain (AID 165);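 further: 0% = growth equal to vehicle treated cultures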; settings: S. cerevisiae cln2 rad14 strain, at 50.0 µM, active compounds read high
Method in brief: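 Growth of compound-exposed yeast (cln2 rad14 genotype) measured and expressed as inhibition relative to vehicle.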

[5] = NCI Yeast Anticancer Drug Screen. Data for the bub3 strain (AID 167); settings: S. cerevisiae bub3 mutant strain, at 50.0 µM, active compounds read high
Method in brief: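 Inhibition values come from growth of compound-treated mutant yeast normalised to vehicle-treated controls.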

[6] = NCI Yeast Anticancer Drug Screen. Data for the mlh1 rad18 strain (AID 175); settings: S. cerevisiae mlh1 rad18 strain growth inhibition; at 50.0 µM; active compounds read high
Method in brief: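 In this whole-cell yeast screen, a strain with altered DNA damage repair is challenged with compound, and its growth is measured against matched vehicle-treated controls.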

Measured: growth inhibition

O=C(O)CNc1ncnc2[nH]ncc12
inactive: [1] 7% | [2] -25.1% | [3] 2.85% | [4] 3.8% | [5] -8.1% | [6] 6%

COc1cc2c(cc1O)C1CC(CC3CCCCN31)OC(=O)/C=C\c1ccc(O)c-2c1 (stereo not given)
inactive: [1] -28.1% | [2] -48.3% | [3] -31.2% | [4] 20.8% | [5] -43.9% | [6] -54.2%

CCN(CC)Cc1ccccc1COC(=O)/C=C/c1ccccc1
inactive: [1] 9.8% | [2] 13.3% | [3] 11.6% | [4] 7.1% | [5] 12.9% | [6] 13.9%

CC1CC(C)OC2(CCCC2)O1 (stereo not given)
inactive: [1] 8.45% | [2] -8.05% | [3] 2.2% | [4] -12.8% | [5] 4.05% | [6] -5.3%

O=C(CC(=O)N1N=C(n2ccc3ccccc32)CC1c1ccccc1)Nc1ccccc1Cl (stereo not given)
inactive: [1] -13.6% | [2] -13.8% | [3] -3.5% | [4] 29.7% | [5] -2.1% | [6] 5.45%

O=C1Nc2ccccc2CS1
inactive: [1] 0.55% | [2] -4.9% | [3] -2.1% | [4] -5.85% | [5] 6.95% | [6] -1.05%

CC(C)(C)NC(=O)Oc1ccc(-c2ccccc2)cc1
inactive: [1] 4.75% | [2] 26.6% | [3] 33% | [4] -4.45% | [5] 18.2% | [6] 32.9%

COc1ccc(/C=C/C(C)=O)c(OC)c1
inactive: [1] 3% | [2] -12.3% | [3] 2.15% | [4] -20.6% | [5] 0.05% | [6] -4.95%

CSc1nc(Cl)nc2c1nc(SC)n2-c1ccccc1
inactive: [1] -8.4% | [2] 7.95% | [3] -0.45% | [4] -8.95% | [5] 16.5% | [6] -15%

COc1ccc(C(=O)c2ccc(OC)c3ccccc23)c2ccccc12
inactive: [1] -7.3% | [2] -5.8% | [3] -1.2% | [4] -22.9% | [5] 3.35% | [6] 4.25%

Clc1ccc(Cl)c2c(Br)cncc12
inactive: [1] 37.4% | [2] 10.8% | [3] 12.9% | [4] 7.05% | [5] 17.5% | [6] 22.1%

CCCNc1ccc2c(c1)C(O)c1ccccc1-2 (stereo not given)
inactive: [1] -4.65% | [2] -5.1% | [3] 5.35% | [4] 2.4% | [5] -4% | [6] -2.95%

CC(C)COC(=O)N1N=NC2C3CC(=O)C(O3)C21 (stereo not given)
inactive: [1] 9.8% | [2] -9.7% | [3] -14.2% | [4] 11.6% | [5] -7.75% | [6] -4.75%

CCN(CCO)CC(=O)c1ccc(Cl)c(Cl)c1
inactive: [1] 0.2% | [2] -12.5% | [3] -6.95% | [4] -13.8% | [5] 16.1% | [6] -0.9%

Clc1ccc(-c2nnc(-c3cccc4ccccc34)o2)cc1Cl
inactive: [1] 10.1% | [2] -32.3% | [3] -29.5% | [4] 54% | [5] -47.9% | [6] -15%

COc1ccc2c(C#N)cc3c4ccccc4ncc3c2c1
inactive: [1] 16.6% | [2] 7% | [3] -9.6% | [4] 19.1% | [5] -4.35% | [6] -10.8%

O=Cc1ccc(O)cn1
inactive: [1] -0.65% | [2] 6.25% | [3] -4.4% | [4] -11.9% | [5] 1.75% | [6] -0.75%

CC(=O)C1C(=O)C(=O)N(c2ccc(F)cc2)C1=O (stereo not given)
inactive: [1] -17.4% | [2] -15.5% | [3] -5.4% | [4] -6.95% | [5] -25.9% | [6] -27.3%

CCOc1ccc(OCC)c(N)c1
inactive: [1] -25.9% | [2] 2.1% | [3] -2.5% | [4] -44% | [5] 10.2% | [6] -19.5%

CCN(CC)CC[n+]1ccc2c(C)c3[nH]c4ccccc4c3c(C)c2c1
inactive: [1] 37.8% | [2] -2.65% | [3] -4.1% | [4] 3.3% | [5] 31.3% | [6] 15.9%
